# The sample as a whole holds a higher share of hits than the screen did.
# DT40 TDP1 no CPT: qHTS for Inhibitors of human tyrosyl-DNA phosphodiesterase 1 (TDP1): qHTS in cells in absence of CPT; DT40 Tdp1-/- hTDP1 cells, no CPT, ATP luminescence, 48 h; Potency, µM (doses to about 46.2 µM), for inactives: top-dose activity change, negative = growth inhibition, most hits filed as inhibitors; actives 15% (n = 420,000); further: potency means the concentration at half of the fitted maximal effect; nearly all actives have a fitted effect of over 55% in size
#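 Seeded 400 DT40-hTDP1 cells/well (vehicle DMSO, no 20 nM CPT); pinned compounds; ≥48 hr at 37 °C; CellTiter-Glo luminescence as viability measure.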
# HT1080 IDH1KD tx: qHTS for induction of synthetic lethality in tumor cells producing 2HG: qHTS for the HT-1080-IDH1KD cell line | HT-1080 IDH1 knockdown viability, ATP luminescence, 48 h | Potency, µM (series often up to 46.1 µM), for inactives: at the highest dose activity, negative = toxicity, hits mostly cytotoxic | actives 2% (n = 360,000) | AID 686971, 2013;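 further: potency means the concentration at half of the fitted maximal effect; 0% = DMSO wells and -100% = cell-free medium wells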
#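 Luminescent ATP read-out (CellTiter-Glo, 10 min at room temperature) after 48 h compound exposure at 37 °C gave viability of IDH1-knockdown HT-1080 cells. Activity was normalised to DMSO and cell-free wells, then fitted as concentration-response curves.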
# HT1080-NT tox: qHTS for induction of synthetic lethality in tumor cells producing 2HG: qHTS for the HT-1080-NT fibrosarcoma cell line | HT-1080-NT fibrosarcoma viability, CellTiter-Glo ATP luminescence, 48 h | Potency, µM (top dose mostly 46.1 µM), for inactives: top-dose activity, negative = less viability, hits mostly cytotoxic | actives 1.6% (n = 360,000) | AID 686970, 2013;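 further: NT is the 2HG producing partner of a matched IDH1 knockdown line; potency means the concentration at half of the fitted maximal effect; 0% = DMSO-treated cells and -100% = media-only wells without cells; nearly all actives have a fitted effect of over 55% in size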
#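 HT-1080-NT fibrosarcoma cells (2HG-overproducing), 750 cells/well in RPMI with 5% FBS, dosed after 2 h and incubated 48 h at 37C. CellTiter-Glo luminescence normalized to DMSO and no-cell wells; concentration-response curves fitted and classed.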
# TDP1 cell CPT: qHTS for Inhibitors of human tyrosyl-DNA phosphodiesterase 1 (TDP1): qHTS in cells in presence of CPT; chicken DT40 Tdp1-/-;hTDP1 cells + 20 nM CPT, ATP luminescence, 48 h; Potency, µM (series often up to 46.2 µM), for inactives: top-dose activity change, negative = growth inhibition, actives largely listed as inhibitors; actives 12% (n = 420,000); further: potency means the concentration at half of the fitted maximal effect; nearly all actives have a fitted effect of over 55% in size
#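 Cell growth measured by CellTiter-Glo luminescence after a minimum 48 h, 37 C compound exposure with 20 nM CPT in Tdp1-knockout DT40 cells stably expressing hTDP1, seeded 400/well; qHTS titration format.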
# 12-LOX inh: Primary qHTS assay for inhibitors of human arachidonate 12S-lipoxygenase (ALOX12): Round 2 | Polyunsaturated fatty acid lipoxygenase ALOX12 (Homo sapiens), P18054 | AID 1671190, 2021 | Potency, µM (doses to about 108 µM), inactives show at the highest dose activity change, negative = inhibition, actives largely listed as inhibitors | purified 12hLO, xylenol orange hydroperoxide absorbance | actives 1.1% (n = 580,000); further: potency means the concentration at half of the fitted maximal effect
# Target sequence (P18054 whole entry, looked up): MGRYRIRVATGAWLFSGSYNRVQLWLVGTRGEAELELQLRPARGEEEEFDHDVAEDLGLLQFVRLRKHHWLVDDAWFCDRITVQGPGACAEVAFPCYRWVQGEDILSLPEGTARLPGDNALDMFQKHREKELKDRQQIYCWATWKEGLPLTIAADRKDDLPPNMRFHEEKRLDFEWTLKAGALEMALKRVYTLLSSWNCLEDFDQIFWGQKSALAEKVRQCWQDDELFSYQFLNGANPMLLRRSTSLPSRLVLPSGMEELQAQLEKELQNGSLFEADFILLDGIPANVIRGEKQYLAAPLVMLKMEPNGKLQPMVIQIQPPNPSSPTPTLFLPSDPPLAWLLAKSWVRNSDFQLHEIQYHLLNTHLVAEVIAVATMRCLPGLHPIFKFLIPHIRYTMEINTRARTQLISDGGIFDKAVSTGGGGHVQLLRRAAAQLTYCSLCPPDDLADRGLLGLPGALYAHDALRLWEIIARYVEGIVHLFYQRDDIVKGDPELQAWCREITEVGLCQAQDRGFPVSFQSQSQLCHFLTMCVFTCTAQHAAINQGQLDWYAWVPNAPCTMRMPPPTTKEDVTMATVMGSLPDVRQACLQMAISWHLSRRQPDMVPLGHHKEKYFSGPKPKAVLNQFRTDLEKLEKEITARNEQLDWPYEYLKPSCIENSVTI
#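 Purified human 12hLO at 150 nM in 25 mM Hepes, 0.01% Triton X-100, pH 7.0, preincubated 15 min at room temperature with compound. Reaction started with 40 uM arachidonic acid, 30 min at room temperature. Hydroperoxide measured by Fe-xylenol orange, 573/405 nm absorbance ratio.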
# IL-1B inflam inh: qHTS for Inhibitors of Inflammasome Signaling: IL-1-beta AlphaLISA Primary Screen | THP-1 LPS/ATP IL-1B secretion, AlphaLISA, 16 h; active compounds read low | activity change, % at 57.5 µM | actives 4.7% (n = 360,000); in the data active means activity change below about -50%; inconclusive means mostly about -30% to -49%
#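 THP-1 cells pretreated 1 hr with compounds (up to 57.5 uM final), then stimulated with LPS (250 ng/mL final) plus ATP (1.25 mM final); secreted IL-1B measured by AlphaLISA after 16 hr, decreased signal indicating inhibition.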
# * hit, by the source's call; i = inactive; ? = inconclusive; nt = no result given; [ ] = another dose, or the depositor's remark. Unless noted, the call rests on the fitted dose curve; in most records, active means well fitted curve in the direction sought with a large enough effect; inconclusive means small, poorly fitted or top-dose-only effect, or another doubt; inactive means no such curve, though single readings can be large; an effect the other way counts as inactive or inconclusive. Unless noted, on the % scale 0 is the no-effect control and ±100 the full control effect.
SMILES,DT40 TDP1 no CPT,HT1080 IDH1KD tx,HT1080-NT tox,TDP1 cell CPT,12-LOX inh,IL-1B inflam inh
CCOC(=O)C1(CCc2ccccc2)CCN(C(=O)c2occc2C)CC1,14.6µM*,2.5%,6.0%,?,?,-11.6
CCN(C(=O)c1cc(Cl)ccc1OC)c1ccccc1C,20.6µM*,3.9%,-3.3%,?,411.2%,28.8
C=CC1(C)CN(Cc2ccco2)S(=O)(=O)c2c(F)cccc2O1 (stereo unspecified),?,9.8%,13.7%,18.4µM*,-22.7%,-1.7
CN(CCc1ccccc1)C(=O)CCC1CCN(c2cc(NC3CC3)ncn2)CC1,nt,nt,nt,nt,48.6%,nt
O=c1[nH]c(N2CCOCC2)nc2c1CCCC2,-14.0%,13.3%,8.8%,?,0.0%,20.8
O=C(NCCCc1ccccc1)Nc1ccccc1,-18.0%,11.5%,6.5%,-17.0%,-0.7%,2.9
COc1ccc(C(=O)Oc2cccc(C)c2C)cc1I,nt,nt,nt,nt,3.0%,nt
COc1cc2c(cc1OC)CN(C(=O)CCOc1ccccc1C)CC2,20.6µM*,?,?,?,-2.2%,36.5
CCOC(=O)c1ccc(N2C(=O)C3C(C2=O)C(C(=O)c2ccc(Cl)cc2)N2CCCC32)cc1 (stereo unspecified),20.6µM*,?,?,14.6µM*,-62.2%,-66.1*
COc1ccnc(Oc2ccc(F)cc2)c1C(=O)N/C=N/OCc1ccc(F)cc1Cl,?,-13.6%,2.8%,?,-0.3%[57.4 µM],-64.5*
Cc1cccc(NC(=O)c2cc([N+](=O)[O-])ccc2Cl)c1O,?,-15.3%,-9.8%,?,-11.3%,-50.0*
O=C(COc1ccccc1)NC[C@H]1COCc2nc3cccnc3n21,nt,nt,nt,nt,-10.0%[176 µM],nt
Cc1cc(C(=O)COC(=O)Cn2cnc3c2c(=O)n(C)c(=O)n3C)c(C)n1CC(F)(F)F,nt,nt,nt,nt,-29.5%,nt
O=C(OCC(=O)C12CC3CC(CC(C3)C1)C2)c1ccc(O)cc1O,?,18.4µM*,13µM*,?,?,?
COc1ccccc1C(=O)NC(CCSC)C(=O)NCC(c1cccs1)N1CCOCC1 (stereo unspecified),-23.5%,-7.4%,-1.4%,-22.0%,-3.8%,0.8
Cc1cccc(NC(=O)C2CC(=O)Nc3ncnn32)c1 (stereo unspecified),nt,nt,nt,nt,3.7%,nt
Cc1ccc(N(CC(=O)NCCc2ccc(Cl)cc2)S(=O)(=O)c2c(C)noc2C)cc1,14.6µM*,-4.9%,-0.2%,23.1µM*,11.0%,-2.3
COC(=O)[C@H](C)N(Cc1ccc(Cl)c(Cl)c1)S(=O)(=O)CCN1CCN(c2ccccc2)CC1,18.4µM*,0.9%,-0.5%,?,-2.1%,-2.0
CC(C)Cn1c(=O)c2ccccc2n2c(CCC(=O)Nc3ccc(F)c(F)c3)nnc12,?,nt,nt,?,-6.4%,nt
N#Cc1ccc(NC(=O)Nc2ccc(Cl)cc2)cc1,3.66µM*,?,14.6µM*,2.91µM*,99.1%,-109.8*
CCC1CN(S(=O)(=O)c2cc(-c3onc(C)c3C)ccc2C)c2cc(Cl)ccc2O1 (stereo unspecified),14.6µM*,nt,nt,14.6µM*,?,nt
O=C(Cc1ccc(Cl)cc1)Nc1ccc(-c2cc3ccccc3oc2=O)c(Cl)c1,2.91µM*,6.51µM*,6.51µM*,5.17µM*,-7.9%,23.2
CCOC(=O)C(NCCCCl)c1ccccc1 (stereo unspecified),4.2%,21.6%,17.9%,13.1%,?,18.3
COc1ccc(CN2CCC3CC2c2cc(-c4cccc(C)c4)ccc23)cc1 (stereo unspecified),14.6µM*,-22.2%,-18.3%,20.6µM*,3.4%,-17.6
Cc1ccccc1OCCNC(=S)Nc1ccccc1,14.6µM*,-21.4%,-3.5%,29.1µM*,?,-12.8
SMILES,DT40 TDP1 no CPT,HT1080 IDH1KD tx,HT1080-NT tox,TDP1 cell CPT,12-LOX inh,IL-1B inflam inh
Cc1cc(C(C)(C)C)cc(C)c1C[n+]1ccc2ccccc2c1,0.231µM*,?,?,0.411µM*,-6.9%,-51.6*
CCCCCCCCOc1ccc(/C=C/C(=O)C2C(=O)C=C(C)OC2=O)cc1 (stereo unspecified),nt,nt,nt,nt,-15.8%,nt
Cc1cccc(Cn2c(=O)n3nc(-c4ccccc4)nc3c3ccccc32)c1,18.4µM*,nt,nt,18.4µM*,-15.8%,nt
COc1ccc(C2CC(c3cccs3)=NN2C(=O)CSC2=NCCS2)cc1 (stereo unspecified),?,-16.6%,-14.3%,-40.7%,-1.2%,-81.0*
CC(NC(=O)CCCCCCN1C(=O)c2ccccc2C1=O)c1ccc2c(c1)CCCC2 (stereo unspecified),?,-2.8%,-0.3%,23.1µM*,8.1%,-9.6
c1ccc2c(c1)OCCOCCOCCOCCOCCOc1ccccc1OCCOCCOCCO2,14.6µM*,?,?,8.2µM*,-2.5%,-73.2*
CC(=C\C(=O)O)/C(=C/c1ccco1)C(=O)O,20.0%,5.2%,19.2%,-16.1%,?,12.3
COc1cc(-c2noc(C)c2/C=C/c2ccc(C(=O)O)cc2)cc(OC)c1OC,?,18.4µM*,?,?,?,6.0
Cc1nc(CCNC(=O)[C@H]2CNC[C@H](C(=O)N3CCOCC3)C2)sc1Cl,nt,nt,nt,nt,28.0%,nt
CCCCNC(=O)c1cn(CC)c2ccc(S(=O)(=O)N3CCCC3)cc2c1=O,-14.2%,10.7%,-0.5%,-22.5%,-23.5%,-3.8
Cc1c(O)ccc2c(-c3ccccc3)cc(=O)oc12,14.6µM*,6.9%,-0.3%,13µM*,103.6%,24.2
NC(=O)[C@@H]1CN(C(=O)c2cncnc2)C[C@H]1COc1ccccc1,nt,nt,nt,nt,21.0%,nt
CCC(C)Nc1c2c(nc3c(-c4ccccc4)c(C)nn13)CCC2 (stereo unspecified),?,?,-19.2%,?,-28.6%,?
C=C1C(=O)[C@]23C[C@H]1CC[C@H]2[C@]1(C)[C@@H](OC(C)=O)CC[C@@](C)(C(=O)O)[C@H]1C[C@@H]3OC(C)=O,4.11µM*,6.51µM*,6.51µM*,2.06µM*,3.5%,-99.2*
Cc1ccc2cccc(NC(=O)c3ccccc3)c2n1,nt,nt,nt,nt,25.8%,nt

# Assay outcomes: PubChem BioAssay, National Center for Advancing Translational Sciences (NCATS)
